D2 ag-1: human D2 receptor agonism in beta-arrestin assay | DiscoveRx PathHunter D2 beta-arrestin, luminescence, 90 min; 100% = 57 uM dopamine signal | activation, % (concentration not given with the values) | P14416 | hit rate 0.084% among 360,000; in the data active = activation above about 40%
Target sequence (P14416 whole entry, looked up): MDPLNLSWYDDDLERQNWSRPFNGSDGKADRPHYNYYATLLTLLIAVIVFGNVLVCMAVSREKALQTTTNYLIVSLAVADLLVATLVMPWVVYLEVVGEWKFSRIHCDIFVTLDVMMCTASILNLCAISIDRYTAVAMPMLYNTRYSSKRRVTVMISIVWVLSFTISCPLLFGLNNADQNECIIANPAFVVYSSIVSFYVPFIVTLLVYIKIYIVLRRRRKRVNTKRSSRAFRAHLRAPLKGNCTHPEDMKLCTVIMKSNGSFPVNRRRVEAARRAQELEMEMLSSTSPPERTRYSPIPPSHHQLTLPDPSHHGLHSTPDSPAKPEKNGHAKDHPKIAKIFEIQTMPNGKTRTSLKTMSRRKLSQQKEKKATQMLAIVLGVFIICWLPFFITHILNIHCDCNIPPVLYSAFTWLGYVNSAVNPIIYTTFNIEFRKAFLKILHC
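DiscoveRx PathHunter D2 beta-arrestin cells (2,100/well) attached overnight, then compound-stimulated 90 min at 37 C in HBSS/10 mM HEPES/0.1% Tween-20 buffer; beta-galactosidase complementation read by luminescence after 1 h at ambient temperature. Dopamine 57 uM final (EC100) as control.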
D2 PAM-1: D2 dopamine receptor (human) potentiation | P14416 | HEK293 T-REx D2, calcium flux, EC20 dopamine potentiation | potentiation, % at 10 µM | hit rate 0.34% among 340,000 | AID 485347;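 active = potentiation over 3 SD above the plate norm, cut at about 30% in these data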; also: 0% is about no effect
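Tetracycline-induced HEK293 T-REx cells force-coupled to calcium signalling expressed D2; compounds were pin-added after a 10 s baseline, read kinetically 180 s, then an EC20 dopamine challenge followed with a further 180 s calcium read.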
D2 antagonist: antagonists of human D2 dopamine receptor; P14416; HEK293 TREx D2 cells, calcium flux, dopamine EC80; inhibition, % at 10 µM; hit rate 2% among 340,000; in the data active = inhibition above about 30%; inactive = below that, where a call was filed; also: 0% is about no effect
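Measurement of antagonist activity uses fluorescent calcium dye in inducible HEK293 T-REx D2 cells: 10 s baseline, compound addition with 180 s read, EC80 dopamine addition with a further 180 s read.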
LDHA inh: inhibitors of human lactate dehydrogenase A | P00338 | purified LDHA, NADH/diaphorase-resazurin fluorescence; hits give low values | activity change, % (values are at about 110 or 230 µM) | hit rate 0.15% among 480,000 | AID 1347041; in the data active = activity change below about -30%;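 also: plate controls were DMSO wells for no effect and wells without enzyme for full effect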
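Remaining NADH was detected by diaphorase (0.133 mg/mL) converting 37 µM resazurin to fluorescent resorufin, read at 0 and 20 minutes. The preceding 5-minute room-temperature reaction used 2 nM LDHA, 0.2 mM sodium pyruvate and 0.06 mM NADH at pH 7.4.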
D2 ag-2: agonists of human D2 dopamine receptor; P14416; HEK293 T-REx D2 cells, calcium flux agonist mode; activation, % at 2 µM; hit rate 0.53% among 340,000; AID 485358;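 active = activation over 3 SD above normal in the single-dose calcium agonist read, cut at about 30% in these data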; also: 0% is about no effect
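Agonism scored from kinetic calcium signal (1 read/sec, 180 s) following compound pin transfer, after a 10 s baseline. Cells: HEK293 Trex line expressing inducible D2 receptor coupled to calcium, dye-loaded after overnight culture at 30 C.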
D2 PAM-2: potentiates the human D2 dopamine receptor allosterically | P14416 | DiscoveRx D2 beta-arrestin cells, luminescence, 90 min; 100% = 57 uM dopamine signal | potentiation, % (concentration not given with the values) | hit rate 0.23% among 360,000 | AID 624464; in the data active = potentiation above about 50%
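D2 cells co-treated with compound plus 50 nM dopamine (EC20) for 90 min at 37 deg C to detect potentiation. Beta-arrestin recruitment was read as enzyme-fragment luminescence after 1 h at ambient temperature. Full response was set by 57 uM dopamine.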
* marks the source's active call; other numbers are inactive results; ? = inconclusive; . = no result shown. An excerpt weighted towards active compounds, which were near 2.1% of everything screened.

SMILES	D2 ag-1	D2 PAM-1	D2 antagonist	LDHA inh	D2 ag-2	D2 PAM-2
O=[N+]([O-])c1ccccc1/C=C/CN1CCCCC1CO (stereo not given)	-6	-3	-8	-3	-2	-3
N/C(=N\OC(=O)c1ccc2ccccc2c1)c1ccccn1	?	-5	8	-2	1	14
O=C(CSc1nnc(C2CC2)n1Cc1ccccc1)c1ccc(S(=O)(=O)N2CCOCC2)cc1	1	10	46*	0	-3	6
CSc1nsc(SCC(=O)NCc2ccc(F)cc2)n1	.	.	.	-22	.	.
CN(C(=O)c1ccccc1C(=O)OCC(=O)c1ccccc1)c1ccccc1	2	.	.	0	.	2
O=C(CN1CCN(Cc2ccccc2F)C1=O)NC1CCCC1	-4	2	40*	-5	0	-9
CCc1nc(SCC(=O)N2CCc3cc(OC)c(OC)cc3C2)c(C#N)cc1C	1	.	.	0	.	-9
O=C(CN1CCOCC1)Nc1ncc(Cc2cccc3ccccc23)s1	3	3	42*	-1	0	7
CC(C)CCNc1nc(-c2ccc(S(C)(=O)=O)cc2)cs1	.	.	.	1	.	.
CCCOc1ccc(C(=O)NC(=S)NNC(=O)c2c(-c3ccccc3)noc2C)cc1	-14	-12	25	4	70*	-23
O=C(NCC(c1ccc(F)cc1)N1CCOCC1)c1nn(-c2ccccc2)c(=O)c2ccccc12 (stereo not given)	-5	-33	70*	-5	0	-2
CN(Cc1cc2ccccc2[nH]c1=O)C(=O)c1cccc(Cl)c1	.	.	.	-6	.	.
O=C(CN1C(=O)COc2ccccc21)NCCCN1CCc2ccccc2C1	-1	-30	58*	1	-1	-24
Cc1sc2ncnc(NC3CCN(Cc4ccccc4)CC3)c2c1C	1	-20	68*	-1	1	-17
C/C(N)=C(/C#N)C(=O)COC(=O)c1cc(-c2ccc(Br)cc2)nc2ccccc12	7	-12	47*	-2	2	-1
Cc1oc(-c2ccccc2)nc1CSc1nc2c(c(=O)[nH]1)CCC2	2	6	35*	-15	0	-2
Cc1ccc(NC(=O)COC(=O)c2nc(-c3ccccc3)oc2C)c(C)c1	.	.	.	13	.	.
CCCCC(=O)Nc1nc2c(s1)COc1ccccc1-2	-1	-5	52*	-4	3	-4
COc1ccc(N2CCN(CCNC(=O)Nc3ccc(C)c(Cl)c3)CC2)cc1	-5	-6	-3	-1	2	-11
Cc1ccccc1-c1noc(C23CC4CC(CC(C4)C2)C3)n1	-1	-26	75*	1	1	-9
COc1ccc(C(=O)NC2CC2)cc1OC1CCN(Cc2ccccc2)CC1	-4	-8	17	-4	-2	-21
CCn1c2ccccc2c2cc(/C=C3/C=Cc4ccccc43)ccc21	.	.	.	-55*	.	.
Cc1sc(N/N=C/c2cccs2)nc1-c1ccccc1	?	-9	-16	-5	0	66*
Cc1c(Cc2ccccc2)c(=O)oc2cc(OCC(=O)NCCCO)ccc12	.	.	.	0	.	.
COc1ccc(C(=O)Nc2ccc(C(=O)OCC(=O)c3cccc4ccccc34)cc2)cc1	3	0	76*	-10	1	-17
SMILES	D2 ag-1	D2 PAM-1	D2 antagonist	LDHA inh	D2 ag-2	D2 PAM-2
COc1ccc(NC(=O)CSc2ncnc3sc(C)cc23)cc1	0	-5	32*	-5	-1	-2
Clc1ccc(-c2c[n+](Cc3ccc(Cl)c(Cl)c3)c3n2CCC3)cc1	.	-20	41*	.	-1	.
CCN1CCN(P2(=O)C=C(c3ccccc3)OC(c3ccccc3)=C2)CC1	2	-30	84*	-6	0	-26
COc1ccc(NC(=O)COc2coc(CN3CCSCC3)cc2=O)cc1	.	.	.	-13	.	.
COc1ccc(NC(=O)CSc2nc3ccccc3o2)cc1	.	.	.	-2	.	.
O=C(Cc1cccs1)N/N=C/C(Br)=C/c1ccccc1	2	.	.	-21	.	-7
CCCN1CCC2(CC1)Oc1c(OC)cccc1C1CC(c3ccc4c(c3)OCO4)=NN12 (stereo not given)	.	.	.	-3	.	.
O=C(CSc1nc2c(cnn2-c2cccc(Cl)c2)c(=O)[nH]1)NCC1CCCO1 (stereo not given)	8	4	39*	-5	0	1
Cc1ccc(S(N)(=O)=O)c(C)c1N1CCCC1=O	-7	30*	-5	-12	0	-4
CNC(=S)N/N=C(/C)c1ccccn1	.	.	.	-12	.	.
COc1ccccc1C1CCN(c2cc(O)ccc2[N+](=O)[O-])CC1	-5	-1	34*	5	3	-11
CSCCC(NC(=O)c1ccccc1)C(=O)NCc1ccc(S(N)(=O)=O)cc1 (stereo not given)	2	-8	31*	-5	1	0
O=S(=O)([O-])CCC[n+]1c(/C=C\Nc2ccccc2)oc2ccc(-c3ccccc3)cc21	.	11	-3	.	52*	.
COC(=O)C1=C(N)OC2=C(C(=O)CC(c3ccccc3)C2)C1c1ccc(C)cc1 (stereo not given)	.	.	.	6	.	.
COc1cc(C(=O)O)c(Br)cc1OC(C)C	.	.	.	-2	.	.
CCOC(=O)CN(C(=O)CSc1nnc2c(n1)[nH]c1c(C)cc(C)cc12)c1ccccc1	.	-22	61*	.	1	.
COc1cc(C(C)=O)ccc1OCCCN1CCC(Cc2ccccc2)CC1	-2	7	35*	-8	-2	-11
COc1ccccc1N(C)S(=O)(=O)c1ccc(C(=O)OCn2nnc3ccccc3c2=O)cc1	.	.	.	7	.	.
CC12CCC3C(CCC4CC(O)CCC43C)C1CC(O)C2 (stereo not given)	-2	.	.	-9	.	2
CN1CCCC(CN2c3ccccc3Sc3ccccc32)C1 (stereo not given)	-1	.	.	-2	.	-32
COC(=O)C(C)N1C(=O)S/C(=C/c2ccc(C)o2)C1=O (stereo not given)	.	.	.	61	.	.
COCC(=O)Nc1cc(C(=O)Nc2ccccc2C)ccc1Cl	-1	0	32*	-10	0	-6
O=C(N1CCN(Cc2ccccc2)CC1)C12CC3CC(CC(C3)C1)C2	-3	10	-20	1	-1	-24
Cc1c(C)n(O)c2ccc3nonc3c12	-2	9	41*	13	1	1
O=C(O)c1nc(-c2ccccc2)n(-c2cccc(C(F)(F)F)c2)n1	-2	44*	-15	-5	-1	-5

Screening data (PubChem BioAssay)
